CHX counter: Cycloheximide Counterscreen for Small Molecule Inhibitors of Shiga Toxin | cell reporter, cycloheximide protein synthesis inhibition counterscreen | AID 2314, 2010 | 300,000 tested, 12% active | max response, %; in the data active = max response mostly above about 13%, no sharp cut-off; inactive = mostly below about 14%; also: read at 38.3 µM for the half of the compounds with a filed dose; 0% is about no effect
RE007 growth inh: qHTS Assay for Inhibitors of the HIV-1 protein Vpr; S. pombe RE007 Vpr strain, BacTiter-Glo ATP luminescence, 24 h; Potency, µM (top dose mostly 92.2 µM), inactives show at the highest dose activity change, negative = less growth, usual class: inhibitors; 360,000 tested, 0.21% active; AID 651644, 2012; active = well fitted falling curve with a large enough effect; inconclusive = small, poorly fitted or top-dose-only effect; inactive = no such curve, though single readings can be large or run the other way; also: potency is read from the fitted curve at half-maximal effect; % is scaled to controls: 0 for no effect and ±100 for the full control effect; nearly all actives have a fitted effect of over 50% in size
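Fission yeast RE007 carrying one integrated HIV-1 vpr copy, seeded at OD 0.01 in PMG+AL medium with 23 nL pinned compound. Grown 24 h at 30 degrees; viability read by BacTiter-Glo luminescence after 5 min.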
Shiga toxin inh: A qHTS for Small Molecule Inhibitors of Shiga Toxin; Vero cells, Shiga toxin protein synthesis inhibition reporter; inhibition, % at 38.7 µM; 290,000 tested, 9.2% active; in the data active = inhibition mostly above about 28%, no sharp cut-off; inactive = mostly below about 43%; also: 0% is about no effect
TbPYK inhibitor: qHTS of Trypanosoma Brucei Inhibitors. TbPYK enzyme, Kinase-Glo Plus ATP luminescence, 45 min. pyruvate kinase (Trypanosoma brucei), Q57TT1. Potency, µM (doses to about 76.8 µM), for inactives: top-dose activity, negative = inhibition, usual class: inhibitors. 410,000 tested, 0.12% active; also: potency is read from the fitted curve at half-maximal effect; % is scaled to controls: 0 for no effect and ±100 for the full control effect; nearly all actives have a fitted effect of over 50% in size
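Luminescent Kinase-Glo Plus end-point after 45 min room-temperature reaction of T. brucei pyruvate kinase started with 130 uM ADP (final). Buffer TEA 50 mM pH 7.2 with KCl, MgCl2, BSA, Tween-20; titration-based qHTS with fitted concentration-effect curves.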
FBPA Giardia inh: qHTS Assay for Inhibitors of Fructose-1,6-bisphosphate Aldolase from Giardia Lamblia; AID 2451, 2010; purified Giardia FBPA; 290,000 tested, 0.71% active; A8B2U2; Potency, µM (series often up to 59.6 µM), for the others: top-dose activity, negative = inhibition, most hits filed as inhibitors; also: potency is read from the fitted curve at half-maximal effect; % is scaled to controls: 0 for no effect and ±100 for the full control effect; nearly all actives have a fitted effect of over 55% in size
Target sequence (A8B2U2 whole entry, looked up): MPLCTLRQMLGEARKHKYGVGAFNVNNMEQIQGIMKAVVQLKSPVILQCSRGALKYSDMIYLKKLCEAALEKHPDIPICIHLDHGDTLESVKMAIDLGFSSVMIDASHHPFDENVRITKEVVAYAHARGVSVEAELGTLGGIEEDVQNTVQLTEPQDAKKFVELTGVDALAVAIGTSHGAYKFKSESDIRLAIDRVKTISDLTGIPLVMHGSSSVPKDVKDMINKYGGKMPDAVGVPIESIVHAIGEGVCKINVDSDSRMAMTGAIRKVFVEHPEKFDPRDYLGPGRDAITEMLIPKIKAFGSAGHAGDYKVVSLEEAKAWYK
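40 nM FBPA preincubated 10 min at RT with compound (up to 57.5 uM final), then substrate plus GAPDH/TPI/NAD/arsenate coupling and diaphorase/resazurin added. Fluorescence read after 20 min at RT, 525/598 nm.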
LmPK inh: qHTS Assay for Inhibitors of Leishmania Mexicana Pyruvate Kinase (LmPK); Potency, µM (series often up to 57.5 µM), for the others: top-dose activity change, negative = inhibition, hits mostly inhibitors; 290,000 tested, 0.37% active; purified LmPK, Kinase-Glo ATP luminescence, 1 h; AID 1721, 2009; also: potency is read from the fitted curve at half-maximal effect; % is scaled to controls: 0 for no effect and ±100 for the full control effect
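ATP generated from ADP (0.1 mM) and PEP (0.5 mM) by 0.1 nM LmPK over 1 h at room temperature (pH 7.2 imidazole buffer) was detected by coupled luciferase luminescence. Values were normalized to uninhibited and no-enzyme wells.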
* = called active by the depositor; u = inconclusive; x = no result shown; + = active, no number; [ ] = another dose, or the depositor's remark. This excerpt belongs to a sample that is enriched for hits. Unless noted, calls follow the shape of the dose curve; as a rule, active = well fitted curve in the direction sought with a large enough effect; inconclusive = small, poorly fitted or top-dose-only effect, or another doubt; inactive = no such curve, though single readings can be large; an effect the other way counts as inactive or inconclusive.

SMILES	CHX counter	RE007 growth inh	Shiga toxin inh	TbPYK inhibitor	FBPA Giardia inh	LmPK inh
O=C(Nc1ccc(Br)cc1)c1cc(-c2cccs2)on1	22*	-19%	114*	14%	8%	-8%
CCOc1cccc(-c2csc(C3COc4ccccc4O3)n2)c1 (centres undefined)	28*	-14%	31	2%	7%	-4%
O=C(N=C1SCC(=O)N1c1ccccc1Cl)c1ccccc1	35*	1%	73*	-6%	-5%	2%
O=C(Cc1ccc(Cl)c(Cl)c1)OCC(=O)c1ccc[nH]1	3	u	17	-7%	-24%	3%
O=C(O)c1ccc2nc(-c3cc4cccc(O)c4oc3=O)[nH]c2c1	x	x	x	20µM*	x	x
Cc1ccc(C(=O)Nn2cnc3ccccc3c2=O)cc1C	44*	22%	83*	4%	-5%	-1%
O=C(CSc1nc(=O)[nH]c2c1CCCC2)NCc1ccccc1Cl	x	x	x	-7%	x	x
CCc1ccc(NC(=O)CSc2ccc(-c3cccnc3)nn2)cc1	6	16%	-4	2%	-4%	-1%
O=c1c2ccccc2oc2cc(C#CC3(O)CCCCC3)ccc12	x	-8%	x	-1%	x	x
CN(C)c1ncc2nc(-c3cccs3)c(=O)n(C3CC3)c2n1	x	x	x	0%	-11%	x
O=C(NNC(=S)Nc1ccccc1)c1cccnc1	20*	8%	28*	0%	-30%	-1%
Oc1cccc(Nc2ncnc3sc4c(c23)CCCC4)c1	x	x	x	-6%	x	x
Cc1cc(NC(=O)C2CC2)ncc1NC(=O)c1ccccn1	40*	-5%	71*	6%	-12%	-27%
CNC(=O)CSc1nnc(-c2cccc(S(=O)(=O)N3CCOCC3)c2)n1-c1ccc(F)cc1	-1	9%	-7	2%	1%	4%
O=C(COc1ccccc1Cl)Nc1ccc(N2CCCC2)cc1	25*	16%	53*	-4%	x	-5%
O=C(Nc1ccc(Br)cc1)c1cc(-c2ccc3c(c2)OCO3)on1	13*	12%	33	-1%	8%	1%
COc1ccc(-c2nc3scc(CCNS(=O)(=O)c4c(C)noc4C)n3n2)cc1OC	x	x	x	4%	x	x
CCOC(=O)c1cccc(NC(=O)CC2C(=O)N(c3ccc(OC)cc3)C(=O)N2C2CCCC2)c1 (centres undefined)	x	x	x	1%	x	x
CCC(Sc1nc2nccnc2c(=O)n1Cc1ccccc1Cl)C(=O)NC1CCCCC1 (centres undefined)	x	x	x	1%	x	x
COc1ccccc1-n1c(Cc2cccs2)n[nH]c1=S	9	-7%	34	u	-8%	-20%
CNC(=O)COc1ccc(C=O)cc1OC	-1	2%	-6	0%	3%	-2%
O=C(/C=C/c1ccc(O)cc1)c1ccc(O)cc1O	29*	6%[18.4 µM]	34	3%	0%	-4%
c1ccc(-n2nnnc2-n2nnc3ccccc32)cc1	-5	-8%	-19	3%	-1%	2%
COc1ccc(CNc2ncnc3c2nnn3C)cc1	x	x	x	1%	x	x
CCc1ccc(NC(=O)CSc2nccn2C2CCCC2)cc1	x	x	x	0%	x	x
SMILES	CHX counter	RE007 growth inh	Shiga toxin inh	TbPYK inhibitor	FBPA Giardia inh	LmPK inh
COc1ccc(NC(=O)CCC(=O)c2cccs2)cc1S(=O)(=O)Nc1ccccc1Cl	12	14%	47*	-10%	14%	3%
N=c1c(S(=O)(=O)c2ccccc2)cc2c(=O)n3ccccc3nc2n1Cc1ccco1	-3	-11%	-1	-11%	-28%	21%
CC(C)Cc1nc2oc3c(NCc4cccnc4)ncnc3c2c2c1CCC2	-2	9%[3.69 µM]	-19	x	13%	0%
COc1ccc(C(=O)NN=C2CCCC2)cc1	+	6%	8	6%	-15%	-4%
CC(C)(C)CC(=O)Nc1cccc(-c2cn3cccnc3n2)c1	38*	3%	87*	2%	1%	5%
CC(=O)N1CCN(Cc2nc(-c3cccc(Cl)c3)no2)CC1	18*	12%	43*	3%	0%	9%
O=C1C=CC(=Nc2cccc3c2C(=O)c2ccccc2-3)O1	x	1%	x	8%	x	x
CN(CC(=O)O/N=C(\N)c1ccccn1)S(=O)(=O)c1ccc(Br)cc1	6	-8%	9	-10%	2%	4%
COc1cccc(CCNC(=O)c2cnc3sc(N4CCCC4)nn3c2=O)c1	x	x	x	1%	x	x
CC(C)Oc1cccc(C(=O)C2CCCN(C(=O)c3ccoc3)C2)c1 (centres undefined)	16*	-7%	26*	-5%	4%	4%
CCn1ccc(C(=O)Nc2ccsc2C(=O)OC)n1	19	1%	9	-2%	1%	-7%
CSc1ccccc1NC(=O)Nc1cccc(Cl)c1C	21	10%	17	2%	8%	-5%
O=C(CN1C(=O)C2CC=CCC2C1=O)Nc1nc2ccccc2s1 (centres undefined)	28*	-7%	52*	-8%	8%	4%
Cc1cc(-c2nnc(CCC(=O)NCc3cccc(C(F)(F)F)c3)o2)no1	21*	-8%	29	2%	x	7%
COc1ccc(CCNC(=O)Cn2nnc(-c3cccs3)n2)cc1OC	-3	4%	-15	-5%	1%	1%
CC(=O)Nc1cccc(-c2nnc(SCC(=O)c3cc([N+](=O)[O-])ccc3Br)o2)c1	x	x	x	0%	x	x
O=C(Nc1cc2c(oc1=O)CCCC2=O)c1ccccc1	33*	-9%	17*	1%	-1%	-3%
O=C(OCc1ccc(Cl)c(Cl)c1)c1ccc[nH]1	23*	-21%	111*	8%	-5%	-3%
Cc1ccc(-c2nnn3c2nc(NC2CCC(C)CC2)c2ccccc23)cc1 (centres undefined)	x	x	x	-7%	x	x
CCc1ccc(NC(=O)CC2C(=O)N(c3ccc(OC)cc3)C(=O)N2Cc2ccc(OC)cc2)cc1 (centres undefined)	x	x	x	-3%	x	x
Cc1nc(SCc2ccc(Cl)c(Cl)c2)n[nH]1	16*	-11%	44	-1%	u	2%
Cc1cc(=O)c2cc(C(=O)c3ccccc3)ccc2[nH]1	9.4*	1%	38	3%	-4%	2%
